Laboratory results published in PubChem BioAssay AID1159580 (chemical genetic matrix, 2015).
About 2,000 (36%) of roughly 5,500 compounds were called active. Roughly 18% stayed inconclusive and do not appear here. No stated cut-off is given here; in the data, active means normalized growth mostly below about 0.91 (no sharp cut-off); inconclusive means no clear call, values can overlap the other calls; inactive means mostly above about 0.92. Some of the results follow.

Test: chemical genetic growth profiling, strain panel (AID 1159580);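 further: tested at 20 µM; growth read once vehicle control cultures reached saturation at 30 °C; 1 = growth at the plate median or of vehicle wells; lower values mean less growth of the strain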
Conditions: S. cerevisiae deletion strains, growth OD

Measured: normalized growth

Cc1cccc(C(=O)O)c1O
inactive: locus YAL013W, strain DEP1, active compounds read low 1.01 | locus YBR021W, strain FUR4, active compounds read low 0.997 | locus YBR229C, strain ROT2, active compounds read low 1.02 | locus YCL029C, strain bik1, active compounds read low 1.02 | locus YDL035C, strain GPR1, active compounds read low 0.999 | locus YDL074C, strain BRE1, active compounds read low 1.02 | locus YDL101C, strain DUN1, active compounds read low 1.02 | locus YDL134C, strain PPH21, active compounds read low 1.01 | locus YDL185W, strain tfp1, active compounds read low 1.02 | locus YDL192W, strain arf1, active compounds read low 1.01 | locus YDR101C, strain arx1, active compounds read low 1.01 | locus YDR162C, strain NBP2, active compounds read low 1.02 | locus YDR318W, strain mcm21, active compounds read low 1.02 | locus YDR388W, active compounds read low 1.02 | locus YDR502C, strain sam2, active compounds read low 1.01 | locus YEL061C, strain CIN8, active compounds read low 1.01 | locus YER110C, active compounds read low 1.01 | locus YER155C, strain BEM2, active compounds read low 1 | locus YER167W, strain BCK2, active compounds read low 1.01 | locus YGL078C, strain dbp3, active compounds read low 1 | locus YGL086W, strain mad1, active compounds read low 1.01 | locus YGL248W, strain PDE1, active compounds read low 1.02 | locus YGR078C, strain PAC10, active compounds read low 1.01 | locus YGR135W, strain pre9, active compounds read low 1.02 | locus YGR252W, strain gcn5, active compounds read low 1 | locus YHR030C, strain SLT2, active compounds read low 1.02 | locus YHR079C, strain IRE1 (second series), active compounds read low 1.01 | locus YHR094C, strain hxt1, active compounds read low 1.01 | locus YHR129C, strain ARP1, active compounds read low 1.01 | locus YHR200W, strain rpn10, active compounds read low 1.02 | locus YIL066C, strain RNR3, active compounds read low 1.02 | locus YIL073C, strain SPO22, active compounds read low 1.02 | locus YIL125W, strain kgd1, active compounds read low 1.01 | locus YIR030C, strain dcg1, active compounds read low 1.02 | locus YJL095W, strain BCK1, active compounds read low 1.02 | locus YJL134W, strain LCB3, active compounds read low 1.01 | locus YJL168C, strain set2, active compounds read low 1 | locus YJL187C, strain SWE1 (second series), active compounds read low 1.02 | locus YJR043C, strain POL32, active compounds read low 1.01 | locus YKL009W, strain mrt4, active compounds read low 0.968 | locus YKL068W, active compounds read low 1 | locus YKL085W, strain MDH1 (second series), active compounds read low 1 | locus YKL085W, strain MDH1, active compounds read low 1 | locus YKR001C, strain vps1, active compounds read low 1.02 | locus YLR039C, strain RIC1, active compounds read low 0.993 | locus YLR058C, strain SHM2, active compounds read low 1.02 | locus YLR102C, strain apc9, active compounds read low 1.01 | locus YLR262C, strain YPT6, active compounds read low 1.04 | locus YLR268W, strain sec22, active compounds read low 1.03 | locus YLR330W, strain CHS5, active compounds read low 1.01 | locus YLR342W, strain FKS1 (second series), active compounds read low 0.995 | locus YLR371W, strain rom2, active compounds read low 1.02 | locus YLR418C, strain cdc73, active compounds read low 1.05 | locus YML016C, strain PPZ1, active compounds read low 1.01 | locus YML032C, strain rad52, active compounds read low 1.02 | locus YML124C, strain tub3, active compounds read low 1.02 | locus YMR078C, strain ctf18, active compounds read low 1.02 | locus YMR223W, strain ubp8, active compounds read low 1.02 | locus YMR307W, strain GAS1, active compounds read low 0.975 | locus YNL067W, strain RPL9B, active compounds read low 1.02 | locus YNL153C, strain GIM3, active compounds read low 1.01 | locus YNL233W, strain BNI4, active compounds read low 1.02 | locus YNL250W, strain rad50, active compounds read low 1.02 | locus YNL271C, strain bni1, active compounds read low 1 | locus YNL298W, strain CLA4, active compounds read low 0.996 | locus YNL307C, strain MCK1, active compounds read low 1.02 | locus YNL322C, strain KRE1, active compounds read low 1.01 | locus YNR052C, strain pop2, active compounds read low 1.03 | locus YOL012C, strain htz1 0.786 | locus YOL147C, strain pex11, active compounds read low 1.01 | locus YOR061W, strain CKA2, active compounds read low 1.01 | locus YOR069W, strain VPS5, active compounds read low 1.02 | locus YOR136W, strain idh2, active compounds read low 1.01 | locus YOR144C, strain elg1, active compounds read low 1.01 | locus YOR184W, strain ser1, active compounds read low 1.02 | locus YOR316C, strain cot1, active compounds read low 1.02 | locus YPL055C, strain LGE1, active compounds read low 1.01 | locus YPL241C, strain CIN2, active compounds read low 1.01 | locus YPR119W, strain clb2, active compounds read low 1.01 | locus YPR141C, strain kar3, active compounds read low 1.01 | locus YPR163C, strain tif3, active compounds read low 1.02 | locus YPR167C, strain met16, active compounds read low 1.01 | strain wtn01, active compounds read low 1
